Screens from PubChem.
Shown are actives, neighbours in structure and some others; about 11% of the full set was active somewhere.
MCF10A rereplic: induces DNA re-replication in MCF 10a normal breast cells | MCF 10A DNA re-replication, Hoechst nuclear intensity, 48 h | Potency, µM (series often up to 46.1 µM), hits mostly activators | 350,000 compounds, 2.9% hits | AID 624296; also: nearly all actives have a fitted effect of over 50% in size
Gal4-VP16 FLuc: counter-screen for ROR gamma inhibitors: Gal4-VP16 reporter; Drosophila S2 Gal4-VP16 UAS-luciferase, luminescence, 20 h; Potency, µM (doses to about 53.6 µM), most hits filed as inhibitors; 310,000 compounds, 3.5% hits; AID 2546;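 also: Gal4-VP16 expression switched on by copper sulfate through the metallothionein promoter; nearly all actives have a fitted effect of over 50% in size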
IL1B secr inh: inhibitors of inflammasome signaling (IL-1 beta secretion); activity change, % at 57.5 µM; THP-1 LPS/ATP IL-1B secretion, AlphaLISA, 16 h; active compounds read low; 360,000 compounds, 4.7% hits; in the data active = activity change below about -50%; inconclusive = mostly about -30% to -49%
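THP-1 cells pretreated 1 hr with compounds (up to 57.5 uM final), then stimulated with LPS (250 ng/mL final) plus ATP (1.25 mM final); secreted IL-1B measured by AlphaLISA after 16 hr, decreased signal indicating inhibition.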
SW480 rerep: induces DNA re-replication in SW480 colon adenocarcinoma cells | SW480 DNA re-replication, Hoechst DNA content imaging, 48 h | Potency, µM (doses to about 46.1 µM), actives largely listed as activators | 340,000 compounds, 1.8% hits; also: nearly all actives have a fitted effect of over 55% in size
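Compounds, transferred as 23 nL by pin tool, were incubated with cells for 48 hr; DNA content per nucleus was then quantified by Hoechst staining and fluorescence plate imaging.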
RORgamma inh: ROR gamma (mouse) transcription inhibition; AID 2551; Potency, µM (highest dose often 53.6 µM), most hits filed as inhibitors; P51450; Drosophila S2 Gal4-RORgamma UAS-luciferase reporter, 20 h; 310,000 compounds, 5.4% hits; also: nearly all actives have a fitted effect of over 60% in size
Target sequence (P51450 whole entry, looked up, the tested form may be a part): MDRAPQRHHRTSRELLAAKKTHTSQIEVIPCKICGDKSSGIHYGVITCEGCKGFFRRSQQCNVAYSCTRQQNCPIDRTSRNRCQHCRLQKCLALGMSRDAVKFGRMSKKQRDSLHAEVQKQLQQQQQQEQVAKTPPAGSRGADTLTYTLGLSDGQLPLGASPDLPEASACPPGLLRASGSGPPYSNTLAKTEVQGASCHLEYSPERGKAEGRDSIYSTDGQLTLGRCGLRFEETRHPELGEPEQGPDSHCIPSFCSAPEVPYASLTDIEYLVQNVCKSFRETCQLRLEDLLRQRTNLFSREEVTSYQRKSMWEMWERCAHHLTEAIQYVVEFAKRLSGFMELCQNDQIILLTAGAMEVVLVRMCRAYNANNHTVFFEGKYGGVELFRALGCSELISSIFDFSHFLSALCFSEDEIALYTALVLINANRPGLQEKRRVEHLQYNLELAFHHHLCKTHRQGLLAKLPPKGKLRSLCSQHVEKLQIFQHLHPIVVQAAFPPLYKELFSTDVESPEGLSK
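Read-out: Photinus luciferase luminescence; inhibitors lower reporter signal. Insect Schneider cells with Gal4-ROR gamma fusion under metallothionein promoter, UAS reporter; 700 uM final copper sulfate induction, 20 hr, ambient temperature.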
Numbers stand for hits; i = inactive; ? = inconclusive; nt = not tested or not shown; [ ] = dose if it differs, or a comment. Unless noted, calls follow the shape of the dose curve; as a rule, active = well fitted curve in the direction sought with a large enough effect; inconclusive = small, poorly fitted or top-dose-only effect, or another doubt; inactive = no such curve, though single readings can be large; an effect the other way counts as inactive or inconclusive.

SMILES | MCF10A rereplic | Gal4-VP16 FLuc | IL1B secr inh | SW480 rerep | RORgamma inh
O=C(C=Cc1ccc(Cl)s1)c1ccc(Cl)s1 | ? | nt | -51.0 | ? | nt
CC1=C(C)C[C@@]23CCCN2C(=O)CCC[C@H]3C1 | nt | i | nt | nt | i
O=C(NC(=S)Nc1ccccc1Cl)C1CC1 | i | 11µM | i | i | ?
Cc1cccc(C(=O)N2CCC(=O)N([C@H](COCc3cccc(Cl)c3)Cc3ccccc3)CC2)c1 | nt | i | i | nt | i
COc1ccc(C)cc1N(C(=O)c1snc(C(N)=O)c1N)C(C(=O)NC1CCCCC1)c1ccc(C)o1 (configuration not stated) | i | i | -55 | ? | i
CC(C)=CCOc1ccc(/C=C/C(=O)c2ccc(OCC=C(C)C)cc2OCC(=O)O)cc1 | 12µM | i | nt | i | ?
CCOC(=O)C1=C(C)Nc2ncnn2C1/C=C/c1ccccc1 (configuration not stated) | i | i | i | ? | i
CC(C)c1ccc(NC(=O)CN2C(=O)NC3(CCCCCCC3)C2=O)cc1 | i | nt | i | i | nt
CCS(=O)(=O)Nc1ccc(C2=NN(C(=O)c3ccco3)C(c3ccc(C)cc3)C2)cc1 (configuration not stated) | i | 17.8µM | i | ? | i
CC1=C(C(=O)OC2CCCCC2)C(c2cccs2)n2c(nc3ccccc32)N1 (configuration not stated) | i | ? | i | i | 4.5µM
O=C(NC(=S)Nc1ccc(Cl)cn1)c1cccs1 | i | 1µM | i | i | ?
CC(=O)c1cccc(NC(=S)NC(=O)CC(C)C)c1 | i | 7.9µM | i | i | ?
Cc1ccc(OCC(O)Cn2c3ccccc3c3ccccc32)cc1 (configuration not stated) | i | i | -84 | ? | i
CCOc1ccccc1NC(=O)CSC1=C(C#N)C(c2ccco2)C(C(=O)Nc2nc3ccccc3s2)=C(C)N1 (configuration not stated) | ? | i | i | 3.7µM | i
CC(C)NC(=O)N(C)C[C@H]1OCCCC[C@@H](C)Oc2ccc(N(C)C)cc2C(=O)N([C@H](C)CO)C[C@@H]1C | nt | nt | i | nt | nt
NC(=O)c1ccccc1NC(=O)COc1ccc2c(c1)OCO2 | ? | i | i | ? | i
O=C(CN1CCN(c2ccccc2O)CC1)Nc1cc(S(=O)(=O)N2CCCC2)ccc1Cl | i | nt | ? | i | nt
CCC1Nc2ncnc(N3CCN(c4ccccn4)CC3)c2N(Cc2ccc(Cl)cc2)C1=O (configuration not stated) | i | nt | -59 | ? | nt
CCCCNc1c(-c2ccc(-c3ccc(OC)cc3)c(OC)c2)nc2ccccn12 | 21µM | nt | -75 | ? | nt
CCCCc1ccc(/C(C)=N/NC(=O)C2CCCC2)cc1 | i | i | i | i | i
CCCCN=C1SC(C(=O)Nc2sc3c(c2C(=O)OC)CCC3)C(N)=C1C(=O)N1CCOCC1 (configuration not stated) | 21µM | nt | i | i | nt
Cc1ccc(S(=O)(=O)N2CCCCCC2)cc1C(=O)NCc1ccccn1 | i | i | i | i | i
Cc1ccccc1OCC(=O)Nc1ccc(N2CCN(C)CC2)c(Cl)c1 | 15µM | i | ? | ? | i
O=C(COC(=O)c1cc(Br)ccc1O)Nc1ccc2c(c1)OCO2 | i | nt | i | i | nt
COc1ccccc1CCNC(=O)C(=O)NCC1OCCN1S(=O)(=O)c1ccc(OC)c(OC)c1 (configuration not stated) | i | i | i | ? | i
SMILES | MCF10A rereplic | Gal4-VP16 FLuc | IL1B secr inh | SW480 rerep | RORgamma inh
CCOc1ccc2c3c(c(=O)oc2c1OCC)CCCC3 | ? | i | -52 | i | i
O=c1c2cccnc2[nH]c(=S)n1CCC1=CCCCC1 | i | 1.6µM | i | i | 0.89µM
NC(CSC(c1ccccc1)(c1ccccc1)c1cccc2ccccc12)C(=O)O (configuration not stated) | ? | nt | -50.2 | i | nt
CCOC(=O)c1sc(NC(=O)c2ccc(S(=O)(=O)N3CCCCC3)cc2)nc1-c1ccccc1 | i | i | i | i | ?
CNc1nnc(C(F)(F)F)s1 | i | i | nt | i | i
CC(C)C(=O)Nc1ncc(Cc2cccc(Cl)c2)s1 | i | ? | -72 | i | 11µM
COc1cc(OC)cc(C(=O)OCCCOC(=O)c2cc(OC)cc(OC)c2)c1 | i | i | i | i | i
Cc1cc(SCc2ccc(Cl)c(Cl)c2)nc(=O)[nH]1 | i | i | i | i | i
CCOC(=O)c1c(C)[nH]c(C(=O)COC(=O)/C=C/c2ccc(OC(F)F)cc2)c1C | i | i | i | i | i
NS(=O)(=O)c1cccc(NC(=O)CSc2ncc(C(F)(F)F)cc2Cl)c1 | i | i | -111.1 | i | i
COC(=O)C(=Cc1ccc(-c2ccsc2C(=O)OC)o1)C(=O)OC | 25.9µM | i | nt | 5.8µM | ?
O=C1N/C(=C/c2ccc(N3CCOCC3)o2)C(=O)N1c1cccc(Cl)c1 | ? | 4.5µM | ? | 4.6µM | 3.5µM
Cc1ccc(C(=O)NCC(=O)N2CCCN(C)CC2)cc1C | i | nt | i | i | nt
